# From the supplement of paper PMC6658780
# Where a name gives a salt, the structure may show the parent alone. ± gives the standard deviation of the averaged measurements.
# System: Klebsiella pneumoniae NCTC-13439
# Assay: percent growth inhibition of drug alone vs DMSO control; higher = more growth inhibition
# Details: antibiotic (0.125x MIC): none (0.1% DMSO); 20 µM
row,SMILES,percent growth inhibition of drug alone [%]
1,CC(=O)OC[C@H]1O[C@@H]([S-])[C@H](OC(C)=O)[C@@H](OC(C)=O)[C@@H]1OC(C)=O.CCP(CC)CC.[Au+] [Auranofin],22.6 ± 13
2,CO[C@H]1/C=C/O[C@@]2(C)Oc3c(C)c(O)c4c(O)c(c(/C=N/N5CCN(C6CCCC6)CC5)c(O)c4c3C2=O)NC(=O)/C(C)=C\C=C\[C@H](C)[C@H](O)[C@@H](C)[C@@H](O)[C@@H](C)[C@H](OC(C)=O)[C@@H]1C [Rifapentine],11.1 ± 17
3,CN(C)c1ccc(O)c2c1C[C@H]1C[C@H]3[C@H](N(C)C)C(O)=C(C(N)=O)C(=O)[C@@]3(O)C(O)=C1C2=O [Minocycline hydrochloride],6.86 ± 3.9
4,NC[C@@H]1O[C@H](O[C@H]2[C@@H](O)[C@H](O[C@@H]3[C@@H](O)[C@H](N)C[C@H](N)[C@H]3O[C@H]3O[C@H](CO)[C@@H](O)[C@H](O)[C@H]3N)O[C@@H]2CO)[C@H](N)[C@@H](O)[C@@H]1O [Paromomycin sulfate],43.7 ± 12
5,O=C1OCCN1/N=C/c1ccc([N+](=O)[O-])o1 [Furazolidone],49.8 ± 1.5
6,CN[C@@H]1[C@@H](O[C@H]2O[C@H](CO)[C@@H](N)[C@H](O)[C@H]2O)OC2C[C@@H](N)[C@@H](O[C@H]3[C@H](O)[C@@H](O)[C@H](N)C[C@@H]3N)OC2[C@@H]1O (some centres undefined) [Apramycin],88 ± 17
7,O=C(O)c1cn(-c2ccc(F)cc2)c2cc(N3CCNCC3)c(F)cc2c1=O [Sarafloxacin],98.4 ± 1.6
8,OCCOCCN1CCN(C2=Nc3ccccc3Sc3ccccc32)CC1 [Quetiapine hemifumarate],-5.29 ± 6.1
9,CO[C@H]1/C=C/O[C@@]2(C)Oc3c(C)c(O)c4c(O)c(c5c(nc6cc(C)ccn65)c4c3C2=O)NC(=O)/C(C)=C\C=C\[C@H](C)[C@H](O)[C@@H](C)[C@@H](O)[C@@H](C)[C@H](OC(C)=O)[C@@H]1C [Rifaximin],17.5 ± 13
10,CC[C@H]1OC(=O)[C@H](C)[C@@H](O[C@H]2C[C@@](C)(OC)[C@@H](O)[C@H](C)O2)[C@H](C)[C@@H](O[C@@H]2O[C@H](C)C[C@H](N(C)C)[C@H]2O)[C@](C)(O)C[C@@H](C)CN(C)[C@H](C)[C@@H](O)[C@]1(C)O [Azithromycin],74.4 ± 19
11,O=c1[nH]c(=O)n([C@H]2C[C@H](O)[C@@H](CO)O2)cc1F [Floxuridine],99.63 ± 0.17

# System: Escherichia coli ATCC BAA-2469
# Assay: percent growth inhibition of drug + antibiotic vs DMSO control; higher = more growth inhibition
# Details: antibiotic (0.125x MIC): gentamicin; 7 µM
# Description: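 Prestwick drugs tested at 20 uM and 7 uM with an antibiotic at 0.125x MIC (16 mg/L when MIC >128 mg/L) against E. coli ATCC BAA-2469 (NDM-1) in CAMHB, 384-well plates, duplicate runs. Percent growth inhibition was computed from OD600 (24 h minus 0 h) relative to DMSO wells. Drug + DMSO-only wells are also given. […]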
row,SMILES,percent growth inhibition [%]
1,CCOC(=O)c1ccc(N)cc1 [Benzocaine],0.573 ± 3.1
2,CO/N=C(\C(=O)N[C@@H]1C(=O)N2C(C(=O)O)=C(COC(N)=O)CS[C@H]12)c1ccco1 [Cefuroxime sodium salt],-0.221 ± 4.4
3,COc1cc(C(=O)NCc2ccc(OCCN(C)C)cc2)cc(OC)c1OC [Trimethobenzamide hydrochloride],0.833 ± 1.4
4,COc1cc(NS(=O)(=O)c2ccc(N)cc2)nc(OC)n1 [Sulfadimethoxine],1.55 ± 1.5
5,Nc1nnc(-c2cccc(Cl)c2Cl)c(N)n1 [Lamotrigine],7.06 ± 4.8
6,O=C(Nc1ccc([N+](=O)[O-])cc1Cl)c1cc(Cl)ccc1O [Niclosamide],10.1 ± 2
7,COc1ccc2c(c1)c(CC(=O)OCC(=O)O)c(C)n2C(=O)c1ccc(Cl)cc1 [Acemetacin],2.64 ± 1.7

# System: Klebsiella pneumoniae KPC-119
# Assay: as above
# Details: antibiotic (0.125x MIC): colistin; 7 µM
row,SMILES,percent growth inhibition [%]
1,Cc1cc(C(C)(C)CC(C)(C)C)ccc1OCCOCC[N+](C)(C)Cc1ccccc1 [Methyl benzethonium chloride],22 ± 6.4
2,CC(=O)OC[C@H]1O[C@@H]([S-])[C@H](OC(C)=O)[C@@H](OC(C)=O)[C@@H]1OC(C)=O.CCP(CC)CC.[Au+] [Auranofin],101 ± 3.5
3,CN(C)c1ccc(O)c2c1C[C@H]1C[C@H]3[C@H](N(C)C)C(O)=C(C(N)=O)C(=O)[C@@]3(O)C(O)=C1C2=O [Minocycline hydrochloride],97.33 ± 0.15
4,NC[C@@H]1O[C@H](O[C@H]2[C@@H](O)[C@H](O[C@@H]3[C@@H](O)[C@H](N)C[C@H](N)[C@H]3O[C@H]3O[C@H](CO)[C@@H](O)[C@H](O)[C@H]3N)O[C@@H]2CO)[C@H](N)[C@@H](O)[C@@H]1O [Paromomycin sulfate],12.7 ± 6.7
5,Oc1c(Cl)cc(Cl)c(Cl)c1Cc1c(O)c(Cl)cc(Cl)c1Cl [Hexachlorophene],4.52 ± 2.5
6,OC(c1cc(C(F)(F)F)nc2c(C(F)(F)F)cccc12)C1CCCCN1 (centres undefined) [Mefloquine hydrochloride],1.61 ± 13
7,COc1cccc2c1C(=O)c1c(O)c3c(c(O)c1C2=O)C[C@@](O)(C(=O)CO)C[C@@H]3O[C@H]1C[C@H](N)[C@@H](O)[C@H](C)O1 [Epirubicin hydrochloride],-0.818 ± 0.78
8,CO[C@H]1/C=C/O[C@@]2(C)Oc3c(C)c(O)c4c(c3C2=O)C2=NC3(CCN(CC(C)C)CC3)NC2=C(NC(=O)/C(C)=C\C=C\[C@H](C)[C@H](O)[C@@H](C)[C@@H](O)[C@@H](C)[C@H](OC(C)=O)[C@@H]1C)C4=O [Rifabutin],97.8 ± 1.9
9,O=C1OCCN1/N=C/c1ccc([N+](=O)[O-])o1 [Furazolidone],96.1 ± 7
10,CO[C@H]1/C=C/O[C@@]2(C)Oc3c(C)c(O)c4c(O)c(c5c(nc6cc(C)ccn65)c4c3C2=O)NC(=O)/C(C)=C\C=C\[C@H](C)[C@H](O)[C@@H](C)[C@@H](O)[C@@H](C)[C@H](OC(C)=O)[C@@H]1C [Rifaximin],99.23 ± 0.84
11,CC[C@H]1OC(=O)[C@H](C)[C@@H](O[C@H]2C[C@@](C)(OC)[C@@H](O)[C@H](C)O2)[C@H](C)[C@@H](O[C@@H]2O[C@H](C)C[C@H](N(C)C)[C@H]2O)[C@](C)(O)C[C@@H](C)CN(C)[C@H](C)[C@@H](O)[C@]1(C)O [Azithromycin],40.9 ± 12
